From PubChem BioAssay (NCI)
The panel holds about 79,000 compounds, 15% with a hit somewhere; the sample as a whole holds those more often. Unmarked numbers belong to inactive results. The source made the active and inactive calls. Rule as the data show it: active = growth inhibition above about 70%; inactive = the rest.

Assay: NCI Yeast Anticancer Drug Screen. Data for the sgs1 mgt1 strain (AID 161);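 also: 0% = growth of cultures given vehicle only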
Details: S. cerevisiae sgs1 mgt1 strain, stronger effect = higher value; at 50.0 µM unless noted
Procedure, shortened: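 Inhibition of yeast growth, normalised to vehicle-treated controls, is reported for a strain bearing genetic alterations in DNA damage repair.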
With `CC(N)C(=O)NO` (stereo not drawn) the growth inhibition was -16.2%. In the case of `O=P(O)(O)OCC1OC(n2cnc3c(=S)nc[nH]c32)C(O)C1O` (stereo not drawn), the growth inhibition is reported as -14.1%. Molecule `C=C=C(C)[Si](C)(C)C` has a growth inhibition of -29.9%. Work on `Nc1ccc(C(=O)N/N=C/c2ccccc2O)cc1` yielded a growth inhibition of 4.15%. With `O=C1NC(=S)S/C1=C/C=C/c1ccccc1` the growth inhibition was 7.7%. `C=C(c1c(C)cccc1OC(C)=O)c1c(C)cccc1OC(C)=O` showed a growth inhibition of -0.6%. With `COc1ccc(/C=C2\N=C3N(Cc4ccccc4)C=C(N)N3C2=O)cc1` the growth inhibition was 15.8%. Molecule `COc1ccc2oc3cc(Cl)ccc3c(=O)c2c1` has a growth inhibition of -8.85%. For `O=C(CCC1OCCO1)Nc1cc([N+](=O)[O-])ccc1OCc1ccccc1`, the growth inhibition was 6.25%. With `CC(=O)O[C@@H]1C(=O)C=C(C)[C@@H]2[C@@H](OC(=O)C=C(C)C)[C@H]3OC(=O)C[C@H]4[C@@H](C)[C@@H](O)[C@]5(O)OC[C@]34[C@H]5[C@@]12C` the growth inhibition was 71.8% (active). For `COc1ccccc1N=Nc1c(O)n(-c2ccccc2OC)c(=S)n(-c2ccccc2)c1=O`, the growth inhibition was 31.9%. Molecule `CCOC(=N)n1c(=O)n(C2=NCCN2)c2ccccc21` has a growth inhibition of -48.5%. For `C=CCCCC1CCCNC1=S` (stereo not drawn), the growth inhibition was 20.4%. Work on `N#C/C(=C\c1ccccc1)c1ccc(F)cc1` yielded a growth inhibition of 25.7%. Work on `CC(c1cccc(O)c1)N(C)C` (stereo not drawn) yielded a growth inhibition of 0.7%. Work on `[N-]=[N+]=Nc1cccc(-c2n[nH]c(Cl)cc2=O)c1` yielded a growth inhibition of -38.6%. Molecule `C=CCOC(=O)c1ccc(C(C)C)cc1` has a growth inhibition of 9.5%. `O=C1C=C(c2ccccc2)C(c2ccccc2)/C1=N/O` (stereo not drawn) gave a growth inhibition of 2.55%. Molecule `CCO/C([O-])=N\[n+]1c(C)nc2cc3c(cc2c1C)OCO3` has a growth inhibition of 1.2%. `CCN(CC)CCCC(C)Nc1ncnc2ccccc12` (stereo not drawn) gave a growth inhibition of 23.1%. For `COc1ccc(CC2c3cc(OC)c(OC)cc3CC[N+]2(C)C)cc1OC` (stereo not drawn), the growth inhibition was 1.6%. Molecule `CCN(CC)CCn1c2cc3c(cc2c(=O)c2cccnc21)OCO3` has a growth inhibition of -29.4%. With `CCOC(=O)C1=C(C(=O)c2ccc(OC)cc2)C(c2ccc([N+](=O)[O-])cc2)C(C(=O)c2ccc(OC)cc2)=C(C(=O)OCC)N1` the growth inhibition was 0.1%. Molecule `CCN(CC)CCC(=O)c1ccc(Cl)cc1` has a growth inhibition of 14.1%. `Cc1n[nH]c(=O)n1/N=C/c1ccncc1` showed a growth inhibition of -6%. In the case of `O=C1CSC(c2c[nH]c3ccccc23)N1c1ccc(Cl)cc1` (stereo not drawn), the growth inhibition is reported as -46.2%. Work on `O=C1OC(=O)c2c1nc1ccccc1c2-c1ccccc1` yielded a growth inhibition of 9.35%. Work on `CC(=O)OC1CC(n2cc(F)c(=O)[nH]c2=O)OC1CO` (stereo not drawn) yielded a growth inhibition of -10.4%. `CC(=O)Nc1snc(C)c1[N+](=O)[O-]` showed a growth inhibition of 6.75%. `Cc1onc(-c2ccccc2)c1C(C)(O)c1ccccc1` (stereo not drawn) showed a growth inhibition of 16.6%. With `Clc1ccc(-c2cn3c(nc4ccccc43)c(-c3ccccc3)n2)cc1` the growth inhibition was -10.1%. Molecule `CCOC(=O)C1Oc2ccc([N+](=O)[O-])cc2C1(C)O` (stereo not drawn) has a growth inhibition of -6.85%. `O=c1[nH]c2cc(Cl)ccc2nc1/C(=N\O)C(O)c1ccc([N+](=O)[O-])cc1` (stereo not drawn) gave a growth inhibition of -21.2%. Work on `CC(C)OC(=O)C(O)c1ccccc1` (stereo not drawn) yielded a growth inhibition of -25.4%. Molecule `CSc1ccc2nncc(SC)c2c1` has a growth inhibition of 12.9%. `CCN(CC)C/C(C)=C(/c1ccccc1)c1ccccc1S(N)(=O)=O` gave a growth inhibition of -1.5%. In the case of `COC(=O)C(=O)c1c(C(=O)OC)nc2nnc(N)n2c1-c1cccc([N+](=O)[O-])c1`, the growth inhibition is reported as 3.1%. `CC(=O)c1ccc(N=CC2CCCCC2=O)cc1` (stereo not drawn) showed a growth inhibition of 17.1%. For `Cc1c(Cl)cccc1NC(=O)COc1ccc(Cl)cc1`, the growth inhibition was 4.2%.

Assay: NCI Yeast Anticancer Drug Screen. Data for the cln2 rad14 strain (AID 165);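 also: 0% = growth equal to vehicle treated cultures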
Details: S. cerevisiae cln2 rad14 strain, stronger effect = higher value; at 50.0 µM unless noted
Procedure, shortened: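 Test compounds were added to cln2 rad14 yeast cultures; inhibition of growth was then determined by comparison with vehicle treatment.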
Work on `CC(N)C(=O)NO` (stereo not drawn) yielded a growth inhibition of -40.6%. `O=P(O)(O)OCC1OC(n2cnc3c(=S)nc[nH]c32)C(O)C1O` (stereo not drawn) gave a growth inhibition of 3.9%. Molecule `C=C=C(C)[Si](C)(C)C` has a growth inhibition of -3.25%. `Nc1ccc(C(=O)N/N=C/c2ccccc2O)cc1` showed a growth inhibition of 7.55%. `O=C1NC(=S)S/C1=C/C=C/c1ccccc1` gave a growth inhibition of 15.9%. For `C=C(c1c(C)cccc1OC(C)=O)c1c(C)cccc1OC(C)=O`, the growth inhibition was -9.1%. Work on `COc1ccc(/C=C2\N=C3N(Cc4ccccc4)C=C(N)N3C2=O)cc1` yielded a growth inhibition of -6.55%. Molecule `COc1ccc2oc3cc(Cl)ccc3c(=O)c2c1` has a growth inhibition of 4.35%. With `O=C(CCC1OCCO1)Nc1cc([N+](=O)[O-])ccc1OCc1ccccc1` the growth inhibition was -8.2%. With `CC(=O)O[C@@H]1C(=O)C=C(C)[C@@H]2[C@@H](OC(=O)C=C(C)C)[C@H]3OC(=O)C[C@H]4[C@@H](C)[C@@H](O)[C@]5(O)OC[C@]34[C@H]5[C@@]12C` the growth inhibition was 88.5% (active). With `COc1ccccc1N=Nc1c(O)n(-c2ccccc2OC)c(=S)n(-c2ccccc2)c1=O` the growth inhibition was -13.4%. Molecule `CCOC(=N)n1c(=O)n(C2=NCCN2)c2ccccc21` has a growth inhibition of 1.95%. In the case of `C=CCCCC1CCCNC1=S` (stereo not drawn), the growth inhibition is reported as 12.6%. In the case of `N#C/C(=C\c1ccccc1)c1ccc(F)cc1`, the growth inhibition is reported as 18.4%. With `CC(c1cccc(O)c1)N(C)C` (stereo not drawn) the growth inhibition was -10.4%. `[N-]=[N+]=Nc1cccc(-c2n[nH]c(Cl)cc2=O)c1` showed a growth inhibition of 3.1%. `C=CCOC(=O)c1ccc(C(C)C)cc1` showed a growth inhibition of 7.6%. With `O=C1C=C(c2ccccc2)C(c2ccccc2)/C1=N/O` (stereo not drawn) the growth inhibition was 13.1%. In the case of `CCO/C([O-])=N\[n+]1c(C)nc2cc3c(cc2c1C)OCO3`, the growth inhibition is reported as 7.8%. `CCN(CC)CCCC(C)Nc1ncnc2ccccc12` (stereo not drawn) showed a growth inhibition of 15.6%. Work on `COc1ccc(CC2c3cc(OC)c(OC)cc3CC[N+]2(C)C)cc1OC` (stereo not drawn) yielded a growth inhibition of 10.9%. `CCN(CC)CCn1c2cc3c(cc2c(=O)c2cccnc21)OCO3` showed a growth inhibition of 13.8%. `CCOC(=O)C1=C(C(=O)c2ccc(OC)cc2)C(c2ccc([N+](=O)[O-])cc2)C(C(=O)c2ccc(OC)cc2)=C(C(=O)OCC)N1` gave a growth inhibition of 14.1%. In the case of `CCN(CC)CCC(=O)c1ccc(Cl)cc1`, the growth inhibition is reported as 10.3%. Molecule `Cc1n[nH]c(=O)n1/N=C/c1ccncc1` has a growth inhibition of -17%. `O=C1CSC(c2c[nH]c3ccccc23)N1c1ccc(Cl)cc1` (stereo not drawn) showed a growth inhibition of -3.55%. With `O=C1OC(=O)c2c1nc1ccccc1c2-c1ccccc1` the growth inhibition was 26%. For `CC(=O)OC1CC(n2cc(F)c(=O)[nH]c2=O)OC1CO` (stereo not drawn), the growth inhibition was -17%. With `CC(=O)Nc1snc(C)c1[N+](=O)[O-]` the growth inhibition was -8.2%. Work on `Cc1onc(-c2ccccc2)c1C(C)(O)c1ccccc1` (stereo not drawn) yielded a growth inhibition of -17.9%. `Clc1ccc(-c2cn3c(nc4ccccc43)c(-c3ccccc3)n2)cc1` gave a growth inhibition of 2.35%. `CCOC(=O)C1Oc2ccc([N+](=O)[O-])cc2C1(C)O` (stereo not drawn) showed a growth inhibition of 22.6%. Work on `O=c1[nH]c2cc(Cl)ccc2nc1/C(=N\O)C(O)c1ccc([N+](=O)[O-])cc1` (stereo not drawn) yielded a growth inhibition of -24.6%. `CC(C)OC(=O)C(O)c1ccccc1` (stereo not drawn) gave a growth inhibition of -50%. For `CSc1ccc2nncc(SC)c2c1`, the growth inhibition was 40.1%. `CCN(CC)C/C(C)=C(/c1ccccc1)c1ccccc1S(N)(=O)=O` showed a growth inhibition of -30.6%. With `COC(=O)C(=O)c1c(C(=O)OC)nc2nnc(N)n2c1-c1cccc([N+](=O)[O-])c1` the growth inhibition was 17.3%. `CC(=O)c1ccc(N=CC2CCCCC2=O)cc1` (stereo not drawn) gave a growth inhibition of -30.1%. For `Cc1c(Cl)cccc1NC(=O)COc1ccc(Cl)cc1`, the growth inhibition was -3.7%.
